Our source for the outcome values is PubChem BioAssay (EPA / NIEHS).

Results filed as inconclusive are left out. The source made the active and inactive calls. The calls were made as follows: active = hit-call score of the fitted dose curve at least 0.9, where 1 is the maximum; inconclusive = response in the unintended direction; inactive = score below 0.9.

This assay is described as follows: ATG_M_32_TRANS: Attagene TRANS-FACTORIAL HepG2 Assay for M32 Transcription Factor (Internal Marker) (AID 2282984). Particulars: HepG2 Attagene TRANS M32 internal marker reporter. Here is the method:
ATG_TRANS is a cell-based, multiplexed-readout assay that uses HepG2, a human liver cell line, with measurements taken at 24 hours after chemical dosing in a 24-well plate.ATG_M_32_TRANS is one of 30 assay component(s) measured or calculated from the ATG_TRANS assay. It is designed to make measurements of mRNA induction, a form of inducible reporter, as detected with fluorescence intensity signals by Reverse transcription polymerase chain reaction (RT-PCR) and Capillary electrophoresis technology.Data from the assay component ATG_M_32_TRANS was analyzed into 1 assay endpoint. This assay endpoint, ATG_M_32_TRANS, was analyzed in the positive analysis fitting direction relative to DMSO as the negative control and baseline of activity. Using a type of inducible reporter, measures of mRNA for gain-of-signal activity can be used to understand the background control at the transcription factor-level as they relate to the gene . Furthermore, this assay endpoint can be referred to as a secondary readout, because this assay has produced multiple assay endpoints where this one serves a background control function. To generalize the intended target to other relatable targets, this assay endpoint is annotated to the background measurement intended target family, where the subfamily is internal marker.
Human liver HepG2 cells are transiently transfected with multiple reporter transcription units (MRTUs) in 6-well plates using FuGene 6 reagent (Roche; 3 ml FuGene/1 mg DNA). The MRTU constructs are regulated by a cis-regulating element (promoter). […] A major difference between the CIS and TRANS system is that in CIS activities of endogenous TFs are measured, whereas the TRANS assay evaluates changes in activities of exogenous, chimeric NR-Gal4 proteins. […] At the end of 24 hour incubation, total RNA was isolated using TriZol reagent (Invitrogen). The isolated RNA is then reverse-transcribed using oligo(dT) primer and Mo-MLV reverse transcriptase (Invitrogen) with DNAse I (Ambion) treatment for 30 min. The one-tenth of the produced cDNA was amplified by PCR using Taq DNA polymerase (Invitrogen) and two reporter sequence-specific primers. The PCR products were fluorescently labeled by primer extension with 6-arboxyfluorescein (6-FAM) 5'-labeled reporter sequence-specific primer (2 min at 95 C, 20 s at 68 C and 10 min at 72 C) and these products were digested with 5U of HpaI (New England Biolabs) for 2h at 37 C. The fragments were purified using Qiaquick PCR columns (Qiagen), analyzed on an ABI 3130xL genetic analyzer (Applied Biosystems) with peak positions identified by using a set of X-rhodamine (ROX)-labeled MapMarker1000 molecular weight standards (BioVentures). The raw capillary electrophoresis data was processed using Attagraph software (Attagene).
On to `C[C@]12CCC(=O)C=C1CC[C@@H]1[C@@H]2CC[C@]2(C)C(=O)CC[C@@H]12`, for which the call was inactive.
As for `CCOP(=S)(OCC)SCSC(C)(C)C`, the result was inactive.
With `Cc1cc2c3c(c1)C(c1ccccc1)=N[C@@H](NC(=O)c1ccncc1)C(=O)N3CC2`, the call was inactive.
As to `Clc1ccc(C(c2ccccc2Cl)C(Cl)(Cl)Cl)cc1` (stereo not given), the call was inactive.
The value for `CCCCCCCCCC[N+](C)(C)CCCCCCCCCC` was “inactive”; that for `C[C@]12CCC(=O)C=C1CC[C@@H]1[C@@H]2CC[C@@]2(C)[C@H]1CC[C@]2(C)O` was “inactive”; that for `Clc1ccc(C(Cl)(Cl)Cl)cc1` was “inactive”.
With `Cc1cc(-c2ccc(N)c(C)c2)ccc1N`, the result was inactive.
Regarding `Clc1ccc(Cl)cc1`, the molecule was classed as inactive.
Under `O=C(O)C(F)(F)C(F)(F)C(F)(F)C(F)(F)C(F)(F)C(F)(F)C(F)(F)C(F)(F)C(F)(F)F` stands “inactive”.
Turning to `CC(C)(O)C(=O)Nc1ccc([N+](=O)[O-])c(C(F)(F)F)c1`, the molecule was classed as inactive.
Under `CCCN(CCC)N=O` stands “inactive”.
As to `CC(c1ccc(O)cc1)(c1ccc(O)cc1)c1ccc(O)cc1`, the molecule was classed as inactive.
Turning to `CCNc1nc(NC(C)C)nc(SC)n1`, the molecule was called inactive.
Under `Oc1ccc(Cl)cc1Cl` stands “inactive”; under `Cc1ccccc1CO[C@@H]1C[C@@]2(C(C)C)CC[C@]1(C)O2`, “inactive”.
The value for `Sc1ccccc1` was “inactive”; that for `NS(=O)(=O)C(F)(F)C(F)(F)C(F)(F)C(F)(F)C(F)(F)C(F)(F)C(F)(F)C(F)(F)F` was “inactive”; that for `Cc1ccccc1[N+](=O)[O-]` was “inactive”.
For `O=C(O)C(F)(F)C(F)(F)C(F)(F)C(F)(F)C(F)(F)C(F)(F)C(F)(F)C(F)(F)F`, the result was inactive.
Under `CCCCCCCCCc1ccc(O)cc1` stands “inactive”; under `Nc1ccc(-c2ccc(N)cc2)cc1`, “inactive”.
Take `CCOC(=O)C(O)(c1ccc(Cl)cc1)c1ccc(Cl)cc1`: the call was inactive.
On to `ClC(Cl)=C(c1ccc(Cl)cc1)c1ccc(Cl)cc1`, for which the molecule was called inactive.
With `O=C(N[C@H]1CN2CCC1CC2)c1cc2ccoc2cn1`, the molecule was called inactive.
On to `Oc1ccc(C(c2ccc(O)cc2)(C(F)(F)F)C(F)(F)F)cc1`, for which the outcome was inactive.
The value for `ClC1=C(Cl)[C@]2(Cl)[C@@H]3[C@H]4C[C@H]([C@@H]5O[C@H]45)[C@@H]3[C@@]1(Cl)C2(Cl)Cl` was “inactive”; that for `O=S(=O)(O)C(F)(F)C(F)(F)C(F)(F)C(F)(F)F` was “inactive”.
In the case of `CN(C)CCO`, the call was inactive.
Under `COc1ccc(O)c(C(C)(C)C)c1` stands “inactive”; under `Oc1c(Cl)c(Cl)c(Cl)c(Cl)c1Cl`, “inactive”; under `CO/C=C(/C(=O)OC)c1ccccc1COc1cccc(C(F)(F)F)n1`, “inactive”.
On to `C=CC(N)=O`, for which the call was inactive.
Under `CCC(C)(CC)c1cc(NC(=O)c2c(OC)cccc2OC)on1` stands “inactive”.
The value for `CC#Cc1cc(C)nc(Nc2ccccc2)n1` was “inactive”; that for `O=S(=O)(O)C(F)(F)C(F)(F)C(F)(F)C(F)(F)C(F)(F)C(F)(F)F` was “inactive”.
For the molecule `CCC(C)(c1ccc(O)cc1)c1ccc(O)cc1`, the result was inactive.
The value for `CCCCCCCCOC(=O)c1ccccc1C(=O)OCCCCCCCC` was “inactive”.
The value for `CCC(=O)O[C@H]1CC[C@H]2[C@@H]3CCC4=CC(=O)CC[C@]4(C)[C@H]3CC[C@]12C` was “inactive”.
The value for `c1cc2ccc3cccc4ccc(c1)c2c34` was “inactive”.
